Measurements as given in PubChem BioAssay AID1159580 (chemical genetic matrix, 2015).
The whole screen tested about 5,500 compounds, of which about 2,000 (36%) were called active. About 18% were inconclusive and are not listed. Rule as the data show it: active = normalized growth mostly below about 0.91 (no sharp cut-off); inconclusive = no clear call, values can overlap the other calls; inactive = mostly above about 0.92. The list shows a part of the results.

Assay: chemical genetic growth profiling, strain panel (AID 1159580);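 also: tested at 20 µM; growth read once vehicle control cultures reached saturation at 30 °C; 1 = growth at the plate median or of vehicle wells; lower values mean less growth of the strain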
Conditions: S. cerevisiae deletion strains, growth OD
[1] = locus YAL013W, strain DEP1, stronger effect = lower value
[2] = locus YBR229C, strain ROT2, stronger effect = lower value
[3] = locus YDL101C, strain DUN1, stronger effect = lower value
[4] = locus YDL134C, strain PPH21, stronger effect = lower value
[5] = locus YDR150W, strain NUM1, stronger effect = lower value
[6] = locus YEL061C, strain CIN8, stronger effect = lower value
[7] = locus YGR078C, strain PAC10, stronger effect = lower value
[8] = locus YHR030C, strain SLT2, stronger effect = lower value
[9] = locus YHR087W, strain rtc3, stronger effect = lower value
[10] = locus YJR043C, strain POL32, stronger effect = lower value
[11] = locus YJR075W, strain HOC1, stronger effect = lower value
[12] = locus YLR039C, strain RIC1, stronger effect = lower value
[13] = locus YLR058C, strain SHM2 (second series), stronger effect = lower value
[14] = locus YLR085C, strain ARP6, stronger effect = lower value
[15] = locus YLR262C, strain YPT6, stronger effect = lower value
[16] = locus YML094W, strain GIM5, stronger effect = lower value
[17] = locus YMR219W, strain ESC1, stronger effect = lower value
[18] = locus YMR263W, strain SAP30, stronger effect = lower value
[19] = locus YMR307W, strain GAS1, stronger effect = lower value
[20] = locus YNL153C, strain GIM3, stronger effect = lower value
[21] = locus YNL298W, strain CLA4 (second series), stronger effect = lower value
[22] = locus YNL322C, strain KRE1, stronger effect = lower value
[23] = locus YNR030W, strain Alg12, stronger effect = lower value
[24] = locus YPL055C, strain LGE1, stronger effect = lower value
[25] = locus YPL241C, strain CIN2, stronger effect = lower value
[26] = locus YPR135W, strain CTF4, stronger effect = lower value

Measured: normalized growth

Cc1c(S(=O)(=O)c2ccc(Cl)cc2)cnc2cc(C(C)(C)C)nn12
inactive: [1] 1.01 | [2] 1.02 | [3] 1 | [4] 1.03 | [5] 0.987 | [6] 1.01 | [7] 1.01 | [8] 1.07 | [9] 1.01 | [10] 1.01 | [11] 1.01 | [12] 1.03 | [13] 1.01 | [14] 1.02 | [15] 1.03 | [16] 1.01 | [17] 1.01 | [18] 0.982 | [19] 0.945 | locus YNL128W, strain TEP1, stronger effect = lower value 1.01 | [20] 1 | [21] 1.05 | [22] 1.01 | [23] 1.05 | locus YOL006C, strain TOP1, stronger effect = lower value 1.06 | [24] 1.01 | [25] 0.996 | [26] 1.06

O=[N+]([O-])c1cc(Cl)ccc1S(=O)(=O)c1ccccc1
active: [12] 0.634 | [15] 0.705
inactive: [1] 0.987 | [2] 0.996 | locus YCL061C, strain MRC1, stronger effect = lower value 0.994 | [3] 0.98 | [4] 0.999 | [5] 0.97 | [6] 0.969 | [7] 0.993 | locus YGR229C, strain SMI1, stronger effect = lower value 0.98 | [8] 0.836 | [9] 1.02 | [10] 0.978 | [11] 0.995 | [13] 0.996 | [14] 0.796 | [16] 0.933 | [17] 0.998 | [18] 0.996 | [19] 0.829 | [20] 0.985 | [21] 0.955 | [22] 0.987 | [23] 0.974 | [24] 0.996 | [25] 0.958 | [26] 0.803
